Most compounds without a hit are left out; they make up all but 1.9% or so of the library.
RXFP1 antag: qHTS Assay for Antagonists of the Relaxin Receptor RXFP1; activity change, negative = inhibition, % at 57.5 µM; AID 1259400, 2018; hit rate 0.59% among 350,000; HEK293-RXFP1, relaxin-stimulated cAMP HTRF, 30 min; hits give low values;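 active = activity change of -60% or lower, but not beyond a set lower limit; inconclusive = change between -60% and -40%, or beyond the set limit; inactive = change above -40%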; note: % is set by controls: 0 for no effect and ±100 for the full control effect
NPSR antagonist: qHTS Assay for Antagonists of the Neuropeptide S Receptor: cAMP Signal Transduction. CHO-NPSR cells, cAMP TR-FRET, antagonist mode. hit rate 1% among 220,000. Potency, µM (top dose mostly 38.3 µM), for inactives: at the highest dose activity change, negative = inhibition, hits mostly inhibitors; note: potency is the fitted concentration of half-maximal effect; % is set by controls: 0 for no effect and ±100 for the full control effect; nearly all actives have a fitted effect of over 50% in size
Target sequence (Q6W5P4 whole entry, looked up): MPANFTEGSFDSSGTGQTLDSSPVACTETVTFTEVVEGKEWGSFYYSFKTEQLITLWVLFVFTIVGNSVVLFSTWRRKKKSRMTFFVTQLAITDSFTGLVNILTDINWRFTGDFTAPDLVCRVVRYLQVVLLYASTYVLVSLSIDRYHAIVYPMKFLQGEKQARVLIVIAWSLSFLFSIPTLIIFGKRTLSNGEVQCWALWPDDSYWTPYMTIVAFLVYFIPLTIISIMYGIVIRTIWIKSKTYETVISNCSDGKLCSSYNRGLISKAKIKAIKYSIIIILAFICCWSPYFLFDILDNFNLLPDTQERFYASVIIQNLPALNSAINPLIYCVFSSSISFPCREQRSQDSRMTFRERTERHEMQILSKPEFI
Giardia killer: Small Molecules that selectively kill Giardia lamblia: qHTS; Giardia lamblia trophozoite viability; activity change, % at 7.66 µM, hits read low; hit rate 0.15% among 340,000; AID 540267, 2011; in the data active = activity change below about -80%; inconclusive = between about -30% and that limit;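 note: parasites exposed to compound for two days anaerobically before the ATP read; % is set by controls: 0 for no effect and ±100 for the full control effect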
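Viability, read as ATP luminescence: trophozoites at 100 cells/well, compound added, 48 hrs anaerobic at 37 deg C, then 15-30 min room-temperature development before reading.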
BRCA1 expr up: qHTS Assay to Identify Small Molecule Activators of BRCA1 Expression | MCF7-BRCA1-FFLuc reporter, luminescence, 48 h; response scale: scaled: vehicle 0%, 10 µM genistein 100% | Potency, µM (series often up to 46.1 µM), inactives show top-dose activation, hits mostly activators | hit rate 1.1% among 380,000; note: potency is the fitted concentration of half-maximal effect; nearly all actives have a fitted effect of over 80% in size
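MCF7-BRCA1-FFLuc cells, 2000/well in phenol-red-free MEM, attached 2 h then treated 48 h at 37 C. Luciferase luminescence read 15 min after reagent; normalized to genistein maximum activation (10microM) and DMSO, concentration-response fitted.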
RXFP1 agonist: qHTS Assay for Agonists of the Relaxin Receptor RXFP1; Relaxin receptor 1 (Homo sapiens), Q9HBX9; HEK293T-RXFP1 cAMP TR-FRET, 30 min; response scale: percent of porcine relaxin response, buffer zero; Potency, µM (top dose mostly 57.5 µM), for the others: at the highest dose activation, hits mostly activators; hit rate 0.3% among 370,000; AID 2676, 2010; note: potency is the fitted concentration of half-maximal effect; % is set by controls: 0 for no effect and ±100 for the full control effect; nearly all actives have a fitted effect of over 60% in size
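cAMP rise read by TR-FRET after 30 min, 37C compound exposure (up to 58 uM) in RXFP1-transfected HEK293 cells with Ro 20174 present. EC50 from Hill-equation fits, with 29 nM porcine relaxin as 100% and buffer as basal.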
IL2 activator: qHTS of IL-2 Activators; IL-2 activation reporter assay, cell-based qHTS; stimulated with anti-CD3/CD4/CD28 beads; in transgenic mouse T cells; activation, % (series mostly up to about 46 µM); hit rate 0.065% among 360,000; in the data active = activation above about 50%; inconclusive = mostly about 30% to 49%; note: 0% is about no effect
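Unstimulated transgenic mouse T cells preincubated 60 min with compound, then stimulated with anti-CD3/anti-CD4-coated beads plus anti-CD28 for 18 h at 37 degrees C. IL-2 response read as EGFP and DsRed fluorescence by plate cytometry.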
Starred values were filed as active, the others as inactive; ? = inconclusive; nt = no result given; ! = not active in a repeat; [ ] = remark or other dose. Unless noted, calls come from the whole dose curve; as a rule, active = well fitted curve in the direction sought with a large enough effect; inconclusive = small, poorly fitted or top-dose-only effect, or another doubt; inactive = no such curve, though single readings can be large; an effect the other way counts as inactive or inconclusive.

SMILES	RXFP1 antag	NPSR antagonist	Giardia killer	BRCA1 expr up	RXFP1 agonist	IL2 activator
Cc1onc(-c2ccccc2)c1C(=O)Nc1ncc([N+](=O)[O-])s1	-14.9	nt	-94.4*	-52.5%	-0.7%	-1.1
Cc1ccc(N2CCN(C(=O)Nc3cn(CC(C)C)c(=O)c4ccccc34)CC2)c(C)c1	nt	nt	nt	8.6%	0.1%	nt
Nc1ncnc2c1nc(Sc1ccc(Cl)cc1)n2[C@H]1OC2COP(=O)(O)O[C@H]2[C@@H]1O (some centres not stated)	nt	nt	nt	0.0%	nt	nt
Cc1cc(Cl)nc2nc(Cl)ccc12	nt	nt	nt	0.0%	nt	nt
O=S(=O)(c1ccc(Br)cc1)c1nnn2c1nc(NCc1cccs1)c1sccc12	-13.6	nt	nt	nt	?	nt
Cc1[nH][nH]c(=O)c1C(c1ccc(Cl)cc1)c1c(C)[nH][nH]c1=O	-79.9*	nt	-21.4	1.1%	-2.3%	-1.4
Cc1cccc(CS(=O)(=O)c2ncc(Cl)c(C(=O)NCc3ccccc3)n2)c1	-62.2*!	nt	2.8	-64.2%	-0.8%	-0.8
COc1cccc(/C=N/Nc2nc(Nc3ccccc3)nc(-n3nc(C)cc3C)n2)c1O	-0.5	2.51µM*	18.2	-70.4%	4.1%	-0.4
N#Cc1nc(-c2cccc3ccccc23)oc1NCC#CCOC(=O)c1cccs1	nt	nt	nt	nt	-0.5%	nt
CCn1c(COc2ccccc2C)nc2ccccc21	2.5	-8.5%[46.1 µM]	-11.0	7.94µM*	2.2%	-0.3
O=C(NC(=S)NCCc1ccccc1)C1CCCCC1	-7.0	-31.3%	-19.4	32.8%	0.5%	-0.1
CN(C(=O)c1ccc(-c2ccccc2)cc1)C1CCCCC1	-8.8	nt	1.5	2.82µM*	nt	-3.3
N#C/C(=C\c1ccc(Cl)c([N+](=O)[O-])c1)c1ccccn1	-27.3	-51.4%	18.6	-95.9%	-2.5%	0.1
c1coc(CNc2nc3ccccc3s2)c1	-15.0	nt	-4.0	3.16µM*	-1.9%	2.6
C=CCNc1nc(NC2CCN(C)CC2)c2cc(OC)c(OC)cc2n1	nt	nt	nt	-2.5%	nt	nt
CCN(CC)P(=O)(Nc1ccccc1Br)c1ccc(N(C)C)cc1NC(=O)c1ccco1 (configuration not stated)	-2.9	7.94µM*	-1.7	-0.5%	3.2%	-1.0
COc1ccccc1C(O)Cc1nc2ccccc2n1C (configuration not stated)	-1.9	1.8%[46.1 µM]	9.4	10µM*	1.0%	1.3
COc1ccc(CN2CCC(CO)(CCOc3ccccc3)CC2)c(OC)c1C	-22.1	20.4%	1.1	0.0%	-0.7%	4.6
Cc1ccc2c(C)ccc(O)c2n1	-70.4*	-7.7%[46.1 µM]	-15.2	0.0%	0.2%	-2.3
O=C(CSc1nnc(-c2ccco2)o1)c1ccccc1	0.1	-11.5%[46.1 µM]	26.5	0.3%	-0.2%	-0.3
C=CCNC(=O)C(C#N)c1nc2ccccc2nc1N1CCN(Cc2ccccc2)CC1 (configuration not stated)	-5.9	6.8%[46.1 µM]	20.3	-14.9%	0.3%	66.5*
OC(COc1ccc(Cl)cc1)CN1CCC(Cc2ccccc2)CC1 (configuration not stated)	-16.2	nt	5.5	-11.2%	-1.0%	0.5
N#Cc1nc(-c2ccccc2)cc(-c2ccccc2)n1	nt	nt	nt	-7.5%	nt	nt
O=C(O)c1ccc2c(ccc3nn(-c4ccc(/C=C/c5ccc(-n6nc7ccc8cc(C(=O)O)ccc8c7n6)cc5[S+](=O)([O-])[O-])c([S+](=O)([O-])[O-])c4)nc32)c1	nt	nt	3.3	-5.0%	nt	nt
Cc1c(Cl)cccc1NC(=O)c1oc2ccc(S(=O)(=O)N3CCCCCC3)cc2c1C	-1.7	nt	nt	nt	-3.0%	nt
SMILES	RXFP1 antag	NPSR antagonist	Giardia killer	BRCA1 expr up	RXFP1 agonist	IL2 activator
COCCCNCCCCOc1ccc(OCc2ccccc2)cc1	-27.7	1.1%	-9.8	26.5%	0.5%	-2.4
CC(C)c1ccc(OCc2cc(=O)n3c(-c4ccccc4)csc3n2)cc1	nt	nt	nt	-6.2%	?	nt
Cc1nc2c(c(=O)n1CCC1=CCCCC1)c1nc3ccccc3nc1n2/N=C/c1ccco1	-6.3	10µM*	19.0	3.5%	1.8%	1.1
CCOc1ccccc1N(C)C(=O)c1c2c(nc3ccccc13)C(=O)N(C1CCCCC1)C2	-21.3	nt	nt	nt	-0.2%	nt
O=C(Nc1cccc(F)c1)Nc1ccc2c(c1)OCO2	0.3	nt	5.7	?	1.5%	-3.7
Cc1ccc(C(=O)/C=C/C(=O)c2ccc(C)cc2)cc1	-66.5*	?	12.4	?	-1.6%	-6.4
CN(C)c1ccc(/C=C/c2ccnc3c(N)cccc23)cc1	nt	nt	nt	9.3%	nt	nt
CC(C#N)Sc1nnc(Nc2ccccc2)s1 (configuration not stated)	0.5	4.1%	-18.8	23.6%	0.5%	-2.0
CC(NC(CCc1ccccc1)C(=O)O)C(=O)N1C(=O)N(C)CC1C(=O)O (configuration not stated)	6.7	nt	nt	nt	nt	nt
CCN(CC)C(=O)c1cc(-c2ccc(Br)cc2)on1	8.2	-8.5%[46.1 µM]	-9.3	7.94µM*	-1.1%	0.5
CCOc1ccc(NC(=O)COC(=O)c2ccc(S(=O)(=O)N3CCOCC3)cc2)cc1	8.0	nt	-22.5	4.6%	nt	-0.3
CCC(=O)N1CCC(c2ccc(OC)cc2)=N1	-4.8	10.0%	7.7	11.2µM*	-0.1%	-0.9
O=c1[nH]c(-c2ccccc2)nc2sc(-c3ccccc3)cc12	-10.6	-21.1%	10.4	-18.5%	-1.1%	0.7
CCC(Oc1ccccc1)C(=O)Nc1nnc(C)s1 (configuration not stated)	-7.7	5.7%[46.1 µM]	7.1	5.7%	-0.9%	0.9
CCOc1ccc(NC(=O)COC(=O)c2ccccc2OCc2ccccc2Br)cc1	nt	nt	nt	0.0%	nt	nt
O=C(c1ccc(N2CCCC2)c([N+](=O)[O-])c1)N1CCN(S(=O)(=O)c2ccc(Cl)cc2)CC1	-63.7*	nt	-5.0	-40.9%	-0.2%	0.9
CC(=O)Nc1ccc(/C=C/c2nc3ccccc3s2)cc1	nt	nt	nt	9.9%	nt	nt
CCN(CC)S(=O)(=O)c1ccc2c(c1)N(CC(=O)Nc1cccnc1Cl)C(=O)CO2	7.8	-0.9%	0.5	2.2%	12.6µM*	1.0
Cc1cccc(CS(=O)(=O)c2ncc(Cl)c(C(=O)Nc3c(C)cccc3C)n2)c1	-96.2*	nt	-16.5	-37.3%	1.1%	-3.6
CSc1nc(-c2ccccc2)nn1S(=O)(=O)c1ccccc1	-0.4	-0.9%[46.1 µM]	0.7	27.8%	-0.7%	-2.8
COc1ccc(C(=O)CSC(=S)N2CCCCC2)cc1	nt	nt	nt	3.16µM*	nt	-0.6
Cc1cnc2c3c(cc(Cl)c2c1)-c1ccccc1S(=O)(=O)N3	nt	nt	-0.8	-1.6%	nt	nt

Assay outcomes as filed in PubChem.
